# nsP2pro inh: CHIKV nsP2 protease inhibition, primary qHTS; Q8JUX6; FRET peptide cleavage, nsP2pro, fluorescence 1 h; Potency, µM (highest dose often 24.9 µM), for inactives: at the top dose activity change, negative = inhibition, hits mostly inhibitors; 1.1% of 31,000 active; AID 1964107; further: nearly all actives have a fitted effect of over 60% in size
#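 Enzyme 150 nM, substrate 2.5 uM (both final); Tris-HCl 10 mM pH 8.0 + 0.01% Tween 20; cpd up to 25 uM, 7 pts; 15 min preinc., 1 h RT; fluorescence ex 525/em 598.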
# CHIKV nsP2 cell: cell-based CHIKV nsP2 protease inhibition, secondary. shares compounds with nsP2pro inh. cell-based CHIKV nsP2 protease reporter assay. Potency, µM (highest dose often 51.1 µM), inactives show at the highest dose activity change, negative = inhibition, actives largely listed as inhibitors. 10% of 450 active. AID 1964100; further: nearly all actives have a fitted effect of over 70% in size
# NSP2 full ctr: selectivity test for CHIKV nsP2 protease inhibitors: full-length NSP2; shares compounds with nsP2pro inh; Full-length CHIKV NSP2 protease enzymatic counterscreen; Potency, µM (highest dose often 50.7 µM), inactives show top-dose activity change, negative = inhibition, hits mostly inhibitors; 39% of 410 active; further: nearly all actives have a fitted effect of over 65% in size
# Furin counterscr: inhibits human furin in a CHIKV nsP2 protease selectivity counterscreen; shares compounds with nsP2pro inh; Recombinant human furin enzymatic counterscreen, fluorogenic substrate; Potency, µM (highest dose often 50.6 µM), without a hit: at the top dose activity change, negative = inhibition, most hits filed as inhibitors; 6% of 410 active; AID 1964102
# nsP2 NS23 pep: blocks CHIKV nsP2 protease cleavage of endogenous NS2/3 peptide. shares compounds with nsP2pro inh. Purified CHIKV nsP2 protease, endogenous NS2/3 peptide cleavage. Potency, µM (doses to about 51 µM), inactives show top-dose activity change, negative = inhibition, actives largely listed as inhibitors. 34% of 410 active. AID 1964103; further: nearly all actives have a fitted effect of over 55% in size
# Papain cs: selectivity counter-screen for CHIKV nsP2 protease inhibitors: papain | purified papain protease activity, enzymatic inhibition | Potency, µM (titrated, usually from 51 µM), for inactives: at the top dose activity change, negative = inhibition, hits mostly inhibitors | shares compounds with nsP2pro inh | 5% of 410 active
# nsP2pro confirm: confirmation of CHIKV nsP2 protease inhibitors | shares compounds with nsP2pro inh | CHIKV nsP2 protease enzymatic activity, qHTS | Potency, µM (series often up to 25.5 µM), without a hit: top-dose activity change, negative = inhibition, actives largely listed as inhibitors | 43% of 410 active | AID 1964105; further: nearly all actives have a fitted effect of over 75% in size
# HCV NS3 4A cs: selectivity counter-screen for CHIKV nsP2 protease inhibitors: HCV NS3/4A | HCV NS3/4A protease biochemical counterscreen | shares compounds with nsP2pro inh | Potency, µM (top dose mostly 50.9 µM), usual class: inhibitors | 20% of 410 active; further: nearly all actives have a fitted effect of over 55% in size
# Active calls of the source: *; i = inactive; ? = inconclusive; ! = not confirmed by another sample; [ ] = another dose, or the depositor's remark. Many of the other results were omitted from the sample, so hits are more common in it than they were. The call rests on the fitted dose curve. On the % scale 0 is the no-effect control and ±100 the full control effect; potency means the concentration at half of the fitted maximal effect.
SMILES,nsP2pro inh,others
Cn1c(=O)cc(N2CCC[C@@H](N)C2)n(Cc2cc(F)ccc2C#N)c1=O,-7.8%,
O=C1c2ccccc2C(=O)N1c1cccnc1,i,
CCOc1ccc(NC(=O)NCCCN2CCN(c3ccc(OC)cc3)CC2)cc1,-11.5%,
CCCCC(=O)N(Cc1ccc(-c2ccccc2-c2nnn[nH]2)cc1)[C@H](C(=O)O)C(C)C (tested in a mixture with another compound),-12.8%,
CC1=C2C[C@@]3(C)C(CCC[C@@H]3C)C(O)C2OC1=O (stereo partly drawn),9.88µM*,CHIKV nsP2 cell=-11.2%;NSP2 full ctr=13µM*;Furin counterscr=-1.5%;nsP2 NS23 pep=?;Papain cs=?;nsP2pro confirm=7.11µM*;HCV NS3 4A cs=i
CCOC(=O)C1CCCN(C(=O)C2CCc3nnc(C4CCN(C(C)=O)CC4)n32)C1 (stereo not drawn),-10.7%[39.2 µM],
O=C(O)c1cc(-c2c(-c3ccccc3)nn3ccccc23)n[nH]c1=O,13.1%,
COc1cccc(-c2nnnn2[C@H]2CO[C@H]3[C@@H]2OC[C@@H]3NC(=O)C2CCCCC2)c1,18.9%[39.2 µM],
O=C(OCc1ccccc1)N1CCOCC12CCN(Cc1c[nH]c3ccccc13)CC2,i,
CC(=O)Nc1ccccc1,-2.0%,
O=C1N/C(=C\c2ccco2)C(=O)N1Cc1ccccc1,12.6µM*,
O=S(=O)(c1ccccc1)N1CC(Oc2ccc(-c3noc(C4CC4)n3)cc2)C1,-3.2%,
CC1C2=CC(=O)OC2(O)CC2C1CCC1C(C)(C)CCC(O)C21C (stereo not drawn),-0.8%,
CCOC(=O)C1CCN(C(=O)CNC(=O)Nc2ccccc2Cl)CC1,-8.5%,
Nc1c(-c2ccccc2)nc(Cl)c2c(O)n[nH]c(=O)c12,9.88µM*,CHIKV nsP2 cell=-1.8%;NSP2 full ctr=-4.5%;Furin counterscr=-7.2%;nsP2 NS23 pep=i;Papain cs=24.1%;nsP2pro confirm=-6.7%;HCV NS3 4A cs=i
COc1ccc(F)cc1-c1cccc(C(=O)NCC(=O)NCc2cccs2)c1,-0.7%,
C[N+]1(C)[C@@H]2CC(OC(=O)C(O)(c3cccs3)c3cccs3)C[C@H]1[C@H]1O[C@@H]12 (stereo partly drawn),-3.2%,
CNc1oc(-c2ccc3cnccc3c2)nc1C#N,-12.3%,
Cc1ccc(CCNC(=O)c2c(C)nn(-c3ccc(F)cc3)c2-n2cccc2)cc1,-16.6%,
CCOC(=O)c1c(C)[nH]c(CCC(=O)Nc2ccccc2C(F)(F)F)c1C,-24.2%,
N#Cc1nc(-c2cccc3ccccc23)oc1NC1COC1,-14.8%,
CCOc1ccc(NC(=O)CN2CCN(S(=O)(=O)c3ccc(OC)cc3)CC2)cc1,-29.1%,
Cn1cc(-c2cnc(Nc3ccc(F)cc3)c3c2CCO3)cn1,-5.4%[39.2 µM],
CS(=O)(=O)c1cccc(CNc2nc(Nc3ccc4c(c3)CCC(=O)N4)ncc2C(F)(F)F)c1,-0.5%,
Cc1ccc(S(=O)(=O)Nc2cc(F)ccc2C(=O)Nc2nc(-c3ccccc3)cs2)cc1,i,
SMILES,nsP2pro inh,others
C[C@@]1(F)[C@H](O)[C@@H](CO)O[C@H]1n1ccc(=O)[nH]c1=O,-18.9%,
CCCCCCC(=O)OCC(COC(=O)CCCCCC)OC(=O)CCCCCC,-21.5%,
COc1ccc(C2Nc3ccccc3C(=O)N2CCO)cc1COc1c(C)cc(NC(C)=O)cc1C (stereo not drawn),i,
COc1ccc(S(=O)(=O)N2C[C@@H]3C[C@H](C2)c2ccc(NS(=O)(=O)c4cccc(F)c4)c(=O)n2C3)cc1,24.0%,
COCCN1C[C@@H]2[C@H](c3ccccc31)[C@@H](CO)[C@@H](c1ccccc1)N2C(=O)COC(C)=O,-31.4%,
O=C(Nc1ccccc1F)N[C@H]1N=C(c2ccccc2)c2ccccc2NC1=O,-13.9%,
O=C(NC1CCCCC1)O[C@@H]1CO[C@H]2[C@@H]1OC[C@@H]2n1nnnc1SCc1ccco1,0.447µM*,CHIKV nsP2 cell=3.0%;NSP2 full ctr=2.91µM*;Furin counterscr=?;nsP2 NS23 pep=6.51µM*;Papain cs=-7.6%;nsP2pro confirm=0.895µM*;HCV NS3 4A cs=?
C=C1C(=O)OC2CC3(C)C(CC12)C(C)=CC(O)C3OC(C)=O (stereo not drawn),125.5%,
CC(=O)Nc1cccc([S+](=O)([O-])N2CCCN([S+](=O)([O-])c3cccc(NC(C)=O)c3)CC2)c1,i,
CCC[C@@H](NC(=O)[C@@H]1[C@H]2CCC[C@@H]2CN1C(=O)[C@@H](NC(=O)[C@@H](NC(=O)c1cnccn1)C1CCCCC1)C(C)(C)C)C(=O)C(=O)NC1CC1,7.94µM*,
N=c1sc2c(n1CC(=O)c1ccc([N+](=O)[O-])cc1)CCCC2,-7.6%,
O=C(NCCCc1ccccc1)c1nc2sccn2c1-c1cccc(C(F)(F)F)c1,i,
Cc1cccc(-c2noc([C@@H]3Cc4nc[nH]c4CN3C(=O)C3CCCCC3)n2)c1,71.8%[39.2 µM],
C=C(C)[C@@H]1CC[C@]2(C)CC[C@]3(C)[C@H](CC[C@@H]4[C@@]5(C)CC[C@H](O)C(C)(C)[C@@H]5CC[C@]43C)[C@@H]12,-21.6%[10 µM],
COc1cccc(CNc2ccc(S(=O)(=O)Nc3ccccc3)cc2)c1O,i,
COC(=O)C1=C(C)NC(C)=C(C(=O)OC(C)C)C1c1cccc2nonc12 (stereo not drawn),-2.4%,
CCc1ccc2oc(NC3=NC(c4[nH]ncc4Cl)C4=C(CCCC4=O)N3)nc2c1 (stereo not drawn),i,
CC1(C)CCCC2(C)c3c4c(c(=O)oc(=O)c3=CCC12)=CCC1C(C)(C)CCCC41C (stereo not drawn),4.5%[10 µM],
